# Compounds with a hit are over-represented: about 7.3% of the library has one in this group of screens.
# FLuc modulator = inhibits or activates purified firefly luciferase, miR-21 counter-screen. P08659. purified FLuc, Km substrates, luminescence inhibition. Potency, µM (highest dose often 57.5 µM), without a hit: top-dose activity change, negative = inhibition, actives largely listed as inhibitors. 360,000 tested, 6.9% active;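 further: plate controls were vehicle for no effect and reference inhibitor for full effect; nearly all actives have a fitted effect of over 55% in size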
# Target sequence (P08659 whole entry, looked up): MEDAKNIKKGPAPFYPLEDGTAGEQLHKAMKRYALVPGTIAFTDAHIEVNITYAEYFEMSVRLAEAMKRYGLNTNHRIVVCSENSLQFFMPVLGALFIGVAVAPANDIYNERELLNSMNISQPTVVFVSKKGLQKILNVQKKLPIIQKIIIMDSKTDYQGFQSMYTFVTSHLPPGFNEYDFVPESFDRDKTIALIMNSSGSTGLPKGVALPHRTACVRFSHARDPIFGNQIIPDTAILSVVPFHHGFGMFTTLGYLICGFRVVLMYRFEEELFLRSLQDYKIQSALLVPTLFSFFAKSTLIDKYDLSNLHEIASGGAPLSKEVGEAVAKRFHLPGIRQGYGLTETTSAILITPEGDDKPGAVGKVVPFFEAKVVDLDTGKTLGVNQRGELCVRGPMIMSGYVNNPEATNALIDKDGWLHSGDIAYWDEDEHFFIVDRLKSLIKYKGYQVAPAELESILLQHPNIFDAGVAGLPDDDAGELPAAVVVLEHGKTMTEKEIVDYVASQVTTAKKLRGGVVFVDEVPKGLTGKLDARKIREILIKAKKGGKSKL
#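 Purified P. pyralis luciferase, 10 nM final, with Km-level 10 uM D-luciferin and 10 uM ATP in 50 mM Tris acetate pH 7.5, 10 mM Mg acetate, 0.01% Tween-20, 0.05% BSA; 6-point qHTS titration about 60 µM downward; luminescence read.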
# NPC1 promoter act = activates the NPC1 promoter. Potency, µM (top dose mostly 9.22 µM), for the others: top-dose activation, most hits filed as activators. AID 485313. Huh7 NPC1 promoter luciferase reporter, 24 h. 320,000 tested, 2.4% active; further: % of control where 0% means no effect; nearly all actives have a fitted effect of over 60% in size
#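 Huh7 reporter cells (NPC1 promoter driving luciferase) are dosed with compound for 24 h at 37 °C, 5% CO2; luciferase detection reagent is then added and luminescence measured after 10 min at ambient temperature.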
# KinaseGlo FLuc = counter-screen: inhibitors of Kinase-Glo firefly luciferase; Q27757; Kinase-Glo luciferase, ATP luminescence, 8 min; Potency, µM (highest dose often 38.3 µM), for the others: at the highest dose activity change, negative = inhibition, most hits filed as inhibitors; 200,000 tested, 0.28% active; AID 1379; further: on the % scale 0 is the no-effect control and ±100 the full control effect; nearly all actives have a fitted effect of over 60% in size
#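 Compounds were added to a substrate mix at pH 7.2 (50 mM imidazole, 10 uM ATP, within the enzyme's linear range), followed by Kinase-Glo detection reagent; luminescence was measured after 8 minutes at ambient temperature.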
# Rab9 prom act = activates the Rab9 promoter; Potency, µM (series often up to 9.22 µM), for inactives: at the highest dose activation, negative = inhibition, actives largely listed as activators; Huh7 Rab9 promoter-luciferase reporter, luminescence, 24 h; 320,000 tested, 2.8% active; AID 485297; further: % of control where 0% means no effect; nearly all actives have a fitted effect of over 60% in size
#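 Quantitative HTS format; Huh7 Rab9-luciferase reporter cells (1500/well) receive compound 2 h post-plating, incubate 24 h at 37 °C, then get luciferase reagent for 10 min before luminescence reading.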
# ELG1 genotoxic = genotoxicity induction in ELG1-luciferase HEK293T cells; HEK293T ELG1-luciferase reporter, luminescence, 16 h; Potency, µM (series often up to 46 µM), for inactives: at the top dose activity change, positive = activation, actives largely listed as activators; 330,000 tested, 1.3% active; AID 504466; further: % of control where 0% means no effect; nearly all actives have a fitted effect of over 60% in size
#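 HEK293T cells expressing luciferase-tagged ELG1 were treated with compound or DMSO for 16 hr at 37°C. Luciferase activity was then read after 30 min with ONE-Glo at room temperature; rising signal flags genetic stress.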
# SMN2 splice enh = SMN2 splice variant enhancement; 210,000 tested, 2.8% active; HEK293 SMN2-luciferase splicing reporter, luminescence, 30-36 h; Potency, µM (doses to about 46.1 µM), without a hit: at the top dose activity change, positive = activation, most hits filed as activators; AID 1458; further: % of control where 0% means no effect; nearly all actives have a fitted effect of over 55% in size
#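 HEK293 cells carry an SMN2 minigene-luciferase reporter in which exon 7 inclusion puts luciferase in frame. Cells were seeded at 2000 cells/well, attached for 10-12 hours, then exposed to compounds for 30-36 hours at 37C before ONE-Glo luminescence.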
# * hit, by the source's call; ? = inconclusive; . = no result given; [ ] = dose if it differs, or a comment. The call rests on the fitted dose curve; in most records, active means well fitted curve in the direction sought with a large enough effect; inconclusive means small, poorly fitted or top-dose-only effect, or another doubt; inactive means no such curve, though single readings can be large; an effect the other way counts as inactive or inconclusive. Potency means the concentration at half of the fitted maximal effect.
SMILES,FLuc modulator,NPC1 promoter act,KinaseGlo FLuc,Rab9 prom act,ELG1 genotoxic,SMN2 splice enh
Cc1ccc(-n2cc(-c3ccccc3)c3c(NC4CCCC4)ncnc32)cc1,-3.6%,.,.,.,.,.
CCCCOC(=O)c1cc2c(cn1)[nH]c1ccccc12,.,.,4.6%,.,.,17.8µM*
O=C(N=Nc1c(O)n(Cc2ccccc2)c2ccccc12)c1ccncc1,23.9µM*,11.5%,.,8.2%,-6.3%,.
COc1ccc(NCc2cc3ccc(OC)cc3n(CC(=O)Nc3cccc(OC)c3)c2=O)cc1,-5.6%,.,.,.,.,.
Cc1cc(C(=O)CSc2ncnc3ccccc23)c(C)n1C1CC1,?,15.5%,.,-6.2%,0.1%,.
Cc1c2cnn(CC(=O)NCCc3ccccc3)c(=O)c2c(C)n1Cc1ccccc1Cl,-18.6%,.,.,.,.,-0.3%
COc1cccc(NC(=O)CC(=O)Nc2ccc3nc4n(c(=O)c3c2)CCCCC4)c1,-18.4%,.,.,.,.,-2.7%
COc1ccccc1CN(Cc1c(Cl)cccc1Cl)S(=O)(=O)c1ccc(Br)cc1,3.5%,.,.,.,.,.
CCc1ccc(OCC(=O)O/N=C(\N)c2cccnc2)cc1,?,3.2%,.,16.6%,8.3%,.
CCc1cccc(NC(=O)c2coc(=O)c3ccccc23)c1,10.7µM*,.,.,.,.,11.9%
CN(C)c1ccc(/C=N/N2CCN(c3ccccn3)CC2)cc1,4.78µM*,?,.,?,?,.
Cc1cccc(C(=O)Nc2sc3c(c2C(=O)Nc2ccccc2)CCC3)c1,?,.,.,.,.,-12.3%
Cc1ccc(C(=O)Nc2cccc(-c3cn4ccccc4n3)c2)cc1,6.01µM*,23.6%,-1.9%,?,1.2%,.
Cc1ccc(NC(=O)c2ccc(Cl)cc2Cl)c(C(=O)c2ccccc2)c1,0.0%,.,.,.,.,-28.8%
O=C(Nc1cccc(Cl)c1)OCCOc1ccccc1,21.3µM*,?,.,?,14.8%,.
COCCCN1C(=O)c2oc3ccccc3c(=O)c2C12C(=O)N(C)c1ccccc12 (configuration not stated),-0.3%,.,.,.,.,-5.8%
Cc1ccc(C(=O)/C=C/c2ccc3c(c2)OCCO3)c(O)c1,1.07µM*,?,.,3.55µM*,?,.
CN1CCN(CN2C(=O)C3C4C=CC(C3C2=O)C2C3C(=O)N(CN5CCN(C)CC5)C(=O)C3C42)CC1 (configuration not stated),.,.,-11.8%[7.66 µM],.,.,-7.0%[9.22 µM]
Cc1cc(C(=O)CSc2nnnn2C)c(C)n1-c1ccc2c(c1)OCCO2,23.9µM*,3.16µM*,-5.5%,2.51µM*,10µM*,?
COc1ccc(CNC(=O)c2cc(-c3cccs3)on2)cc1,-17.5%,8.7%,-3.1%,5.9%,2.4%,-35.3%
COc1ccc(NC(=O)c2onc(C)c2Cl)cc1,15.1µM*,3.55µM*,.,3.16µM*,?,.
C(=N\N1CCN(c2ccccn2)CC1)/c1ccccn1,16.9µM*,22.2%,.,?,?,.
O=c1c2ccccc2sn1-c1ccccc1,7.57µM*,10.3%,-19.5%,25.5%,16.7%,6.0%
CCCC[C@@H](C=O)NC(=O)[C@H](CC(C)C)NC(=O)OCc1ccccc1,.,.,.,.,.,-43.3%
CCOC(=O)c1c(N)sc(C(=O)Nc2ccccc2)c1C,1.2µM*,0.447µM*,-28.6%,0.316µM*,?,.
SMILES,FLuc modulator,NPC1 promoter act,KinaseGlo FLuc,Rab9 prom act,ELG1 genotoxic,SMN2 splice enh
COc1ccc(OC)c(Nc2ncnc3c2cnn3-c2ccc(C)cc2)c1,-14.5%,.,.,.,.,.
C=CCc1cccc(/C=N/NC(=O)c2ccccc2Br)c1O,?,-4.5%,.,-3.3%,?,.
COc1ccc(NC(=S)c2ccc3ccccc3n2)cc1,13.5µM*,3.16µM*,.,3.98µM*,?,.
O=S(=O)(NCC(c1ccco1)S(=O)(=O)c1ccccc1)c1ccccc1 (configuration not stated),-9.8%,.,.,.,.,.
CC1=c2c(oc3cc(O)c(Nc4c(C)cc(O)cc4O)c(C)c23)=CC(=O)C1=Nc1c(C)cc(O)cc1O,.,.,-17.9%[7.66 µM],.,.,-22.4%[9.22 µM]
COc1ccccc1CNC(=O)CCCCn1c(=O)c2ccccc2n(CC(=O)Nc2c(C)cc(C)cc2C)c1=O,2.6%,.,.,.,.,6.6%
CCOC(=O)c1c(N)sc(C(=O)Nc2ccccc2F)c1C,1.9µM*,2.51µM*,-17.6%,0.398µM*,?,8.91µM*
CCOC(=O)c1c(C)[nH]c(C)c1S(=O)(=O)N1CCCC(C(=O)N2CCN(c3cccc(Cl)c3)CC2)C1 (configuration not stated),6.6%,.,.,.,.,.
CSc1n[nH]c(NCc2ccc(Cl)cc2)n1,?,4.9%,-1.2%,-2.5%,-1.6%,26.7%
COc1ccc(C(=O)c2ccc(CC(=O)O)s2)cc1,12µM*,-3.1%,-2.5%,-2.6%,2.2%,-7.1%
CCCC(=O)NCCc1c2n(c3ccc(OC)cc13)Cc1ccccc1-2,.,.,0.6%,.,.,-13.1%
Cc1sc2nc3ccc(N4CCCCC4)nn3c(=O)c2c1C,8.49µM*,?,-1.2%,?,-1.5%,-16.6%
OCc1ncc(-c2ccccc2)s1,-11.9%,12.3%,.,15.6%,10.9%,.
COc1ccc2nc(SCC(=O)Nc3ccc4c(c3)OCCO4)[nH]c2c1,13.5µM*,1.7%,-4.7%,15.0%,?,-13.0%
COc1ccccc1CC(=O)Nc1nc(-c2ccc(F)c(F)c2)cs1,15.1µM*,4.8%,.,12.3%,-14.4%,.
Cn1cc(Cl)c(/C(N)=N/OC(=O)c2ccccc2C(F)(F)F)n1,12µM*,3.55µM*,.,4.47µM*,20.6µM*,.
COc1ccc(-c2nn(-c3ccccc3)cc2/C=N/Nc2cccc(C(=O)O)c2)cc1,10.7µM*,?,0.0%,?,?,25.3%
O=c1c2c(nc3cc(-c4ccccc4)[nH]n13)CCS2,9.53µM*,3.98µM*,-17.5%,2.82µM*,?,?
Cc1cccc(C(=O)Nc2cccc(-c3cnc4ccccc4n3)c2)c1,1.8%,2.6%,7.6%,-4.1%,4.2%,11.3%
CCn1c(SCc2cccc(Br)c2)nnc1-c1nonc1NC(C)=O,-7.1%,.,.,.,.,.
Cc1cccc(C(=O)N2CCc3cc(-c4csc(NC(=O)CN5CCCC5)n4)ccc32)c1,?,-3.0%,.,-1.8%,-23.2%,.
Cc1ccccc1NC(=O)c1nc2nccc(C)n2n1,?,?,?,3.55µM*,?,14.1µM*
O=C(CCc1ccccc1)Nc1cc2c(cc1Cl)OCCO2,10.7µM*,3.55µM*,-5.3%,3.16µM*,?,12.6µM*

# Compound activity (PubChem)
